Assay outcomes from PubChem BioAssay.
HPGD inh – inhibitors of human 15-hydroxyprostaglandin dehydrogenase (HPGD) | purified HPGD, NADH fluorescence kinetic, PGE2 substrate | Potency, µM, usual class: inhibitors | 150,000 tested, 4.3% active | AID 894
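20 nM HPGD preincubated 15 min at room temperature with compound in 50 mM Tris-HCl pH 8, 0.01% Tween 20. Started with 1 mM NAD+ and 30 uM prostaglandin E2; NADH fluorescence (360/450 nm) read 5 times over 30-s intervals, last minus first.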
IMPase Li cell – membrane-permeable IMPase blocker, potentiated with lithium. CHO-M1 cells, IP1 TR-FRET (IP-One), carbachol + lithium. Potency, µM (series often up to 59.4 µM), actives largely listed as inhibitors. 210,000 tested, 0.35% active; active means well fitted curve in the direction sought with a large enough effect; inconclusive means small, poorly fitted or top-dose-only effect, or another doubt; inactive means no such curve, though single readings can be large; an effect the other way counts as inactive or inconclusive;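 further: IP1 builds up when IMPase is blocked and the TR-FRET signal falls; nearly all actives have a fitted effect of over 50% in size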
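Test compounds were applied to CHO-M1 cells previously cultured for 16–30 h at 2000 per well. A small lithium amount accompanied them; after 30 min at 37C, IP1 was quantified by TR-FRET.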
PNC inhibitor – blocks assembly of the perinucleolar compartment | PC3M PTB-GFP, PNC prevalence imaging, 16 h; stronger effect = lower value | activity change (PNC), negative = inhibition, % at 10 µM | 140,000 tested, 3.1% active | AID 2417;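 active means readout at or below -70, meaning at least 70% loss of cells showing the perinucleolar compartment, a nuclear body marking cancer cells; inconclusive means readout between -30 and a set limit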
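Compounds are pinned in duplicate onto adhered PC3M cells stably expressing GFP-tagged PTB and incubated 16 h at 37 C. Cells are then fixed, nuclei stained with Hoechst, and PNC-positive cells counted.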
IMPase cell inh – membrane-permeable compound that blocks inositol monophosphatase; P97697; CHO-M1 cells, IP1 accumulation, HTRF TR-FRET ratio; inhibition (IP1 accumulation), % at 46.1 µM; 120,000 tested, under 10 active; active means well fitted curve in the direction sought with a large enough effect in the signal ratio, not every such curve was filed as active; inconclusive means small, poorly fitted or top-dose-only effect, or a change in a side signal; inactive means no such curve, though single readings can be large or run the other way; the % refers to the signal ratio;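 further: cells stimulated with carbachol in lithium chloride buffer; higher means more IMPase inhibition seen as more IP1 and lower FRET ratio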
Target sequence (P97697 whole entry, looked up): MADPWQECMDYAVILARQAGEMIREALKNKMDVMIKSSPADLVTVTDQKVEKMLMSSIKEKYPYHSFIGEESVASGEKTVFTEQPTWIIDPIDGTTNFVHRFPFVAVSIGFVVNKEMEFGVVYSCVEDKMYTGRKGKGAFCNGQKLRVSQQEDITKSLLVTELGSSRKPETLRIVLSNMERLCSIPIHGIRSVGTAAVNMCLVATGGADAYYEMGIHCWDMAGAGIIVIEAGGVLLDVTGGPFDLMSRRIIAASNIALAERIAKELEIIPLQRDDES
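Seeded CHO-M1 cells were dosed with compound at up to 46 uM, stimulated with carbachol for 30 min, then lysed in IP-One detection reagents. Higher IP1 lowers the TR-FRET signal.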
NPSR antagonist – neuropeptide S receptor (human) antagonism, cAMP; Q6W5P4; CHO-NPSR cells, cAMP TR-FRET, antagonist mode; Potency, µM (top dose mostly 38.3 µM), usual class: inhibitors; 220,000 tested, 1% active; AID 1461; active means well fitted curve in the direction sought with a large enough effect; inconclusive means small, poorly fitted or top-dose-only effect, or another doubt; inactive means no such curve, though single readings can be large; an effect the other way counts as inactive or inconclusive; further: nearly all actives have a fitted effect of over 50% in size
ALDH1A1 block – blocks purified human ALDH1A1 activity; Purified ALDH1A1, NADH fluorescence, propionaldehyde substrate; P00352; Potency, µM (series often up to 75.3 µM), hits mostly inhibitors; AID 1030; 220,000 tested, 7.3% active
Target sequence (P00352 whole entry, looked up): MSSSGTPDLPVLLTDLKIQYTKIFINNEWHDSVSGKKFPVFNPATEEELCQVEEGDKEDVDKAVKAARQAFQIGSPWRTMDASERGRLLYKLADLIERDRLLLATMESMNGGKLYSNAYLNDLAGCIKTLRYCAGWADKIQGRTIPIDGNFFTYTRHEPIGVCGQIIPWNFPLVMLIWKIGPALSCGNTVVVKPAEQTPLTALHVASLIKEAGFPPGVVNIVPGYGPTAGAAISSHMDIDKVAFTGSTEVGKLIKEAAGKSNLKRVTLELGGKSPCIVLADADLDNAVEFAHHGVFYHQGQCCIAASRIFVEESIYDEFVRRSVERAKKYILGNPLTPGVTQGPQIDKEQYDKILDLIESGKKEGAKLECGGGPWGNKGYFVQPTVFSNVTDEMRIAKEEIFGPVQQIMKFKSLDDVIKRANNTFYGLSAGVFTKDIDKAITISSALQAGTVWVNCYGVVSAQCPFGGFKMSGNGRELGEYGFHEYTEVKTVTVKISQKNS
Each line names hits and unclear results; the compound was inactive in the other large screens. The list is not random: actives were taken first. Their share in the collection is about 11%. Unless noted, the call rests on the fitted dose curve; in most records, active means well fitted inhibition curve with a large enough effect (not every such curve was filed as active); inconclusive means small, poorly fitted or top-dose-only effect, or another doubt; inactive means no such curve, though single readings can be large or run the other way.

CC1CCCN(CCOc2ccc(Br)cc2)C1 (stereo not given)	none (no result: IMPase cell inh)
CCN1C(=O)/C(=C2\SC(=S)N(NC(=O)c3ccccc3O)C2=O)c2ccccc21	none (no result: HPGD inh, IMPase Li cell, PNC inhibitor, IMPase cell inh, ALDH1A1 block)
CC1CCCCN1C(=O)CSc1nnc(-c2cccnc2)n1C1CCCCC1 (stereo not given)	HPGD inh 25µM
CCCC/C=C/C(NC(=O)c1ccco1)c1ccccc1 (stereo not given)	ALDH1A1 block 3.5µM (no result: PNC inhibitor, IMPase cell inh, NPSR antagonist)
Cc1csc2ncc(C(=O)Nc3ccc4c(c3)OCCO4)c(=O)n12	IMPase Li cell inconclusive, ALDH1A1 block 8.91µM
O=C(Nc1ccc(CCC(=O)N2CCCC2)cc1)c1ncn[nH]1	HPGD inh 28.2µM, IMPase cell inh inconclusive
O=C(CS(=O)(=O)c1ccccc1)Nc1cccnc1	none (no result: HPGD inh, PNC inhibitor, IMPase cell inh)
COCCn1c(C)cc(C(=O)COc2cccnc2[N+](=O)[O-])c1C	ALDH1A1 block 5.6µM (no result: HPGD inh, PNC inhibitor, IMPase cell inh)
O=C(CN1C(=O)NC(Cc2ccccc2)C1=O)Nc1ccc(F)cc1 (stereo not given)	NPSR antagonist inconclusive
COc1ccc(NC(=O)CSc2nc(N)c(C(=O)Nc3ccc(N(C)C)cc3)s2)cc1	ALDH1A1 block inconclusive
Cn1c(-c2sc3cc(C(F)(F)F)cnc3c2-c2cccs2)n[nH]c1=S	ALDH1A1 block inconclusive (no result: HPGD inh, PNC inhibitor, IMPase cell inh)
CC(=O)N1CCc2cc(C(=O)CN3CCN(C(=O)c4ccco4)CC3)ccc21	PNC inhibitor inconclusive, ALDH1A1 block 11.2µM
Cc1ccc(C)n1-n1c(C)nc2scc(-c3cccs3)c2c1=O	none
CCn1c2ccccc2c(=O)c2ccccc21	ALDH1A1 block inconclusive (no result: HPGD inh, PNC inhibitor, IMPase cell inh)
Cc1noc(/C=C/c2ccco2)c1S(=O)(=O)N1CCC(C(=O)N2CCc3ccccc3C2)CC1	HPGD inh 20µM, ALDH1A1 block inconclusive
O=C(COC(=O)c1ccccc1NC(=O)c1ccccc1)c1ccc([N+](=O)[O-])cc1	ALDH1A1 block 8.91µM
Cc1cccc(N2CCN(C(=S)c3ccc(-c4ccccc4[N+](=O)[O-])o3)CC2)c1	ALDH1A1 block inconclusive (no result: IMPase cell inh)
CCN(C(=O)CN1CCOCC1)c1c(N)n(Cc2ccccc2)c(=O)[nH]c1=O	none (no result: HPGD inh, PNC inhibitor, IMPase cell inh)
Cc1ccc(S(=O)(=O)N2CCC(=O)N(C(COCc3cccc(C(F)(F)F)c3)Cc3ccccc3)CC2)cc1 (stereo not given)	none (no result: IMPase cell inh)
CCCCC(CC(O)COCC(C)C)C(=O)NNC(=S)Nc1ccccc1 (stereo not given)	PNC inhibitor inconclusive, ALDH1A1 block 10µM
O=[N+]([O-])c1ccccc1/C=N/n1c(-c2cccnc2)n[nH]c1=S	HPGD inh inconclusive, ALDH1A1 block inconclusive (no result: IMPase cell inh)
CCCn1c(NCc2cccc(OC)c2OC)nc2ccccc21	none
O=C(NCCSc1ccccc1)c1ccccc1Cl	HPGD inh 12.6µM (no result: IMPase cell inh)
O=C(CSC1=NC(=O)C(c2ccccc2)C(=O)N1)Nc1ccccc1Cl (stereo not given)	PNC inhibitor inconclusive, ALDH1A1 block 20µM
CCNC(=S)Nc1scc(-c2ccccc2)c1C(=O)OCC	IMPase Li cell inconclusive, ALDH1A1 block 28µM (no result: IMPase cell inh)
CCN(C(=O)Cc1cccs1)c1nnc(-c2cc(OC)c(OC)c(OC)c2)s1	HPGD inh inconclusive, ALDH1A1 block inconclusive
CSc1ccc2c(c1)N(CC[C@H]1CCCCN1C)c1ccccc1S2	none (no result: PNC inhibitor, NPSR antagonist)
CCCC[n+]1ccn(C2=C([O-])c3ccccc3C(=O)/C2=N\S(=O)(=O)c2ccccc2)c1	ALDH1A1 block inconclusive
O=c1c2sccc2nc(SCc2cc(=O)n3cc(Cl)ccc3n2)n1Cc1ccccn1	ALDH1A1 block inconclusive (no result: HPGD inh, PNC inhibitor, IMPase cell inh)
Cc1ccc(C2C(C(N)=S)=C(N)OC3=C2C(=O)CC(C)(C)C3)cc1 (stereo not given)	PNC inhibitor inconclusive, IMPase cell inh inconclusive, ALDH1A1 block 14µM
CCCn1c(=O)c(C(=O)NCc2ccccn2)c(O)c2ccccc21	IMPase Li cell inconclusive, NPSR antagonist inconclusive, ALDH1A1 block inconclusive
CCC(C)(C(=O)NC1CCCC1)N(Cc1cccs1)C(=O)Cc1cccs1 (stereo not given)	none
Cc1ccc(S(=O)(=O)N[C@H](C(=O)OCC(=O)NC(=O)Nc2ccc3c(c2)OCCO3)C(C)C)cc1	none (no result: IMPase cell inh)
O=C(NCc1cccs1)C1CCC(CNS(=O)(=O)c2cccc3nsnc23)CC1 (stereo not given)	PNC inhibitor inconclusive, ALDH1A1 block 22µM
Cc1cccc(N2CCN(C(=O)c3ccncc3)CC2)c1C	none
O=C1c2oc3ccc(Cl)cc3c(=O)c2C(c2ccccn2)N1CCCN1CCOCC1 (stereo not given)	ALDH1A1 block 7.9µM
COCC(=O)N1CCC2(CCCN(C(c3ccccc3)c3ccccc3)C2)CC1	none (no result: PNC inhibitor, IMPase cell inh, NPSR antagonist)
CSCCC(NC(=O)c1ccc(Cl)cc1)C(=O)OCC(=O)c1ccc[nH]1 (stereo not given)	PNC inhibitor -119.3
CC(NC(=O)c1cccs1)c1ccc2c(c1)OCO2 (stereo not given)	PNC inhibitor inconclusive
COc1ccc(NC(=O)c2ccc(-c3ccc(-c4noc(C)n4)cc3C)cc2)cc1N1CCN(C)CC1	HPGD inh inconclusive, NPSR antagonist inconclusive (no result: PNC inhibitor)
Cc1cc2cc(CNC(=O)COc3ccccc3)ccc2n1C	none (no result: HPGD inh, IMPase Li cell, PNC inhibitor, IMPase cell inh, ALDH1A1 block)
O=C(CN1CCN(c2ccc(O)cc2)CC1)Nc1cc(S(=O)(=O)N2CCCC2)ccc1Cl	ALDH1A1 block 14µM (no result: HPGD inh, PNC inhibitor, IMPase cell inh)
CC(C)OC(=O)Cn1nnc2c(cnn2-c2ccccc2)c1=O	PNC inhibitor -100
O=C1c2ccccc2C(=O)c2c1ccc(C(=O)N1CCCCC1)c2NCCO	HPGD inh inconclusive, PNC inhibitor inconclusive, IMPase cell inh inconclusive
CCc1ccc2c(c1)cc(C)c1nnc(SCC(=O)Nc3cc(OC)c(OC)cc3C(=O)O)n12	none (no result: HPGD inh, PNC inhibitor, IMPase cell inh)
O=c1c2c3c(sc2n(CCN2CCCC2)c(=O)n1Cc1ccco1)CCCCC3	NPSR antagonist inconclusive, ALDH1A1 block 5µM
O=C(CNc1ccccc1)N/N=C/c1ccc2c(c1)OCO2	none
CC(Sc1ccccn1)C(=O)Nc1ccccc1 (stereo not given)	HPGD inh 28µM, PNC inhibitor inconclusive
CSc1ccccc1C(=O)NCCSC(C)(C)C	HPGD inh 25.1µM
CCN1C(=O)c2cccc3c(S(=O)(=O)Nc4c(C)n(C)n(-c5ccccc5)c4=O)ccc1c23	PNC inhibitor inconclusive, ALDH1A1 block 14µM
COc1cc2c(cc1OC)CN(CCC(=O)c1ccc(Br)cc1)CC2	ALDH1A1 block 0.2µM (no result: HPGD inh, PNC inhibitor, IMPase cell inh)
CCOC(=O)N1CCN(Cc2nc(CC3CC3)no2)CC1	none (no result: HPGD inh, PNC inhibitor, IMPase cell inh)
CC(N)(Cc1ccc(O)c(O)c1)C(=O)O (stereo not given)	HPGD inh 10µM, ALDH1A1 block 2.24µM (no result: PNC inhibitor, IMPase cell inh)
Cc1cc(-n2c(C)cc(C(=O)CN3C(=O)NC4(CCCC4)C3=O)c2C)no1	PNC inhibitor -117
COc1cc(NS(=O)(=O)c2ccc(OC)c(OC)c2)cc(OC)c1	PNC inhibitor inconclusive
CN(C)c1ccc(C(=O)OCC(=O)NC2CCCCCC2)cc1	none (no result: HPGD inh, PNC inhibitor, IMPase cell inh)
CCCC/C=C/C(NC(=O)c1ccccc1)c1ccccc1 (stereo not given)	ALDH1A1 block inconclusive (no result: PNC inhibitor, IMPase cell inh, NPSR antagonist)
COc1ccc(-c2[nH]c(-c3ccccc3)nc2SCC(=O)Nc2nccs2)cc1	PNC inhibitor -98 (no result: IMPase cell inh)
CN(C1=C(N2CCCCC2)C(=O)c2ccccc2C1=O)c1ccccc1	PNC inhibitor inconclusive, NPSR antagonist 13µM
CCN(Cc1ccccc1)c1ccc(/C=N/NC(=S)NC(C)C)cc1	HPGD inh inconclusive, PNC inhibitor inconclusive, ALDH1A1 block inconclusive
